KB-3-1 tox = kills parental KB-3-1 adenocarcinoma cells. actives 1.4% (n = 400,000). Potency, µM (highest dose often 46.1 µM), most hits filed as cytotoxic. KB-3-1 viability, CellTiter-Glo ATP luminescence, 72 h. AID 1347075; note: nearly all actives have a fitted effect of over 60% in size
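Viability of parental KB-3-1 cells, measured by CellTiter-Glo luminescence, followed a 72 h incubation at 37 °C with pinned compounds in phenol-red-free DMEM containing 10% FBS.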
KB-V1 cytotox = KB-V1 MDR subline cytotoxicity; actives 3.4% (n = 400,000); KB-V1 MDR cells viability, CellTiter-Glo, 72 h; AID 1347076; Potency, µM (titrated, usually from 46.1 µM), hits mostly cytotoxic; note: nearly all actives have a fitted effect of over 60% in size
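Potencies derive from concentration-effect curves fitted to normalized luminescence (CellTiter-Glo) of KB-V1 cells treated for 72 h at 37 degrees C in phenol-red-free DMEM containing 10% FBS.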
HT1080-NT tox = kills 2HG-producing HT-1080-NT fibrosarcoma cells; AID 686970; Potency, µM (doses to about 46.1 µM), without a hit: top-dose activity, negative = less viability, usual class: cytotoxic; HT-1080-NT fibrosarcoma viability, CellTiter-Glo ATP luminescence, 48 h; actives 1.6% (n = 360,000);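 note: NT is the 2HG producing partner of a matched IDH1 knockdown line; 0% = DMSO-treated cells and -100% = media-only wells without cells; nearly all actives have a fitted effect of over 55% in size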
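Compounds were tested in concentration-response format on HT-1080-NT cells for 48 hours at 37 degrees C. Cell viability came from CellTiter-Glo luminescence; curves were classified by r2, response magnitude and activity.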
TDP1 cell noCPT = qHTS for Inhibitors of human tyrosyl-DNA phosphodiesterase 1 (TDP1): qHTS in cells in absence of CPT; DT40 Tdp1-/- hTDP1 cells, no CPT, ATP luminescence, 48 h; Potency, µM (doses to about 46.2 µM), inactives show top-dose activity change, negative = growth inhibition, usual class: inhibitors; actives 15% (n = 420,000); note: nearly all actives have a fitted effect of over 55% in size
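Growth kinetics read by CellTiter-Glo luminescence after ≥48 hr at 37 °C. Cells: DT40 Tdp1-/- stably carrying human TDP1, 400 per well, compound exposure in the absence of CPT (DMSO vehicle).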
DT40 TDP1 CPT = growth inhibition of DT40 Tdp1-/-;hTDP1 cells with camptothecin (screen for TDP1 inhibitors) | chicken DT40 Tdp1-/-;hTDP1 cells + 20 nM CPT, ATP luminescence, 48 h | Potency, µM (top dose mostly 46.2 µM), for inactives: at the highest dose activity change, negative = growth inhibition, usual class: inhibitors | actives 12% (n = 420,000); note: nearly all actives have a fitted effect of over 55% in size
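Chicken DT40 Tdp1-/- cells stably complemented with human TDP1 were seeded at 400 cells/well in medium containing 20 nM camptothecin, exposed to pin-transferred compounds, and grown at 37 °C for at least 48 hr. Viability was read as ATP luminescence.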
HT1080 IDH1KD tx = HT-1080 IDH1 knockdown cell toxicity (counter line); actives 2% (n = 360,000); HT-1080 IDH1 knockdown viability, ATP luminescence, 48 h; Potency, µM (highest dose often 46.1 µM), inactives show at the highest dose activity, negative = toxicity, actives largely listed as cytotoxic;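 note: 0% = DMSO wells and -100% = cell-free medium wells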
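Luminescent ATP read-out (CellTiter-Glo, 10 min at room temperature) after 48 h compound exposure at 37 °C gave viability of IDH1-knockdown HT-1080 cells. Activity was normalised to DMSO and cell-free wells, then fitted as concentration-response curves.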
The depositor's hits bear a star; i = inactive; ? = inconclusive; · = not tested or not shown; [ ] = dose if it differs, or a comment. Shown are actives, neighbours in structure and some others; about 19% of the full set was active somewhere. Calls come from the whole dose curve; as a rule, active = well fitted curve in the direction sought with a large enough effect; inconclusive = small, poorly fitted or top-dose-only effect, or another doubt; inactive = no such curve, though single readings can be large; an effect the other way counts as inactive or inconclusive. Unless noted, % is set by controls: 0 for no effect and ±100 for the full control effect; potency is the fitted concentration of half-maximal effect.

SMILES	KB-3-1 tox	KB-V1 cytotox	HT1080-NT tox	TDP1 cell noCPT	DT40 TDP1 CPT	HT1080 IDH1KD tx
CCOC(=O)C1CCN(C(=O)Cn2c(-c3cccs3)cc3cc(Cl)ccc32)CC1	i	i	·	21µM*	15µM*	·
COc1cc(C(=O)NC2CC(C)(C)CC(C)(C)C2)ccc1OC1CCN(C(C)=O)CC1	i	i	-8%	?	?	-6%
COc1ccc(-c2noc(CNC(=O)c3ccccc3Br)n2)cc1	·	·	·	-21%	-16%	·
COc1cc(OC)c(/C=N/NC(=O)c2ccc(NC(C)=O)cc2)cc1Br	i	i	24%	-15%	12%	19%
CN(CC(=O)Nc1cccc(F)c1)C(=O)c1ccc(N2CCCC2)c([N+](=O)[O-])c1	i	i	-2%	16µM*	16µM*	-20%
Cc1ccc(/C=C/c2onc(C)c2S(=O)(=O)N2CCC(C(=O)NCc3ccco3)CC2)cc1	i	i	·	-27%	-29%	·
CC(C)P(=O)(c1cccc(C(=O)O)c1)C(C)C	i	i	-1%	-8%	-19%	2%
Cc1ccc(/C=N/NC(=O)CCCOc2ccc(Cl)cc2Cl)cc1	?	?	15µM*	10µM*	8.2µM*	15µM*
CCOC(=O)c1c(C)[nH]c(C)c1S(=O)(=O)N1CCN(c2ccc([N+](=O)[O-])cc2)CC1	i	i	-4%	13µM*	?	-6%
CCN1CCCC1CNC(=O)C1CCN(Cc2nc(-c3cccc(Br)c3)oc2C)CC1 (centres undefined)	?	i	21µM*	2.9µM*	5.8µM*	?
COCCN1C(=O)c2oc3ccccc3c(=O)c2C1c1ccc(C(=O)OC)cc1 (centres undefined)	i	i	0%	-4%	-11%	-1%
O=C(C1CCN(S(=O)(=O)c2cccs2)CC1)N1CCN(c2ccccc2O)CC1	?	i	0%	?	15µM*	-9%
COc1ccc(C(=O)O)cc1Nc1nc2ccc(C)cc2n2cnnc12	i	i	·	?	-25%	·
CC1(C)CC(=O)c2c(O)cc(OCC(=O)Nc3ccc(CCO)cc3)cc2O1	i	i	1%	21µM*	15µM*	3%
CC(=O)CSc1nc(-c2ccccc2)[nH]c1S(=O)(=O)c1ccc(C)cc1	i	i	·	3.3µM*	?	·
COc1ccc(Cl)cc1C(=O)NCCN(C)C	i	i	-2%	-6%	-3%	-12%
Cc1cc(-c2ccccc2)nc(N(C)C)c1S(C)(=O)=O	i	i	13%	?	?	6%
COc1ccc(-c2nnc(NC(=O)c3cc(Cl)ccc3Cl)o2)cc1	?	i	-12%	?	16µM*	-27%
O=C(NC1CC1)c1ccc(NC(=O)C2CCCCC2)cc1	i	i	6%	-8%	5%	4%
CC(C)N1CCC(C)(C(=O)Nc2ccccc2Oc2ccccc2)C1 (centres undefined)	i	?	17%	-12%	-12%	2%
COc1cc(C(=O)NCCNc2nc3c(C)c(C)ccc3cc2C#N)cc(OC)c1OC	i	i	-1%	-15%	-2%	4%
O=C(Nc1ccc(CN2CCOCC2)cc1)c1ccccc1F	i	i	-4%	6%	-4%	3%
CCCSc1nc2sc3c(c2c(=O)[nH]1)CC(C)CC3 (centres undefined)	i	i	-7%	16µM*	?	13%
Cc1cc(=O)n2[nH]c(-c3ccc(F)cc3)cc2n1	i	i	5%	13µM*	?	22%
OC(c1ccccc1)(c1nc(-c2cccc3cccnc23)cs1)C(F)(F)F (centres undefined)	?	i	?	?	23µM*	?
SMILES	KB-3-1 tox	KB-V1 cytotox	HT1080-NT tox	TDP1 cell noCPT	DT40 TDP1 CPT	HT1080 IDH1KD tx
COc1ccc(OC)c(NC(=O)CN(C)S(=O)(=O)c2ccc3[nH]c4c(c3c2)CCCC4)c1	i	i	·	21µM*	18µM*	·
COc1ccc(CCNC(=O)Cn2c(=O)cnc3ccccc32)cc1	?	i	?	23µM*	?	?
CC(=O)N1c2c(cc(Br)cc2S(=O)(=O)Nc2c(C)n(C)n(-c3ccccc3)c2=O)CC1C (centres undefined)	i	i	15%	-13%	-1%	14%
N[C@@H](C(=O)O)c1ccc(O)c(C(=O)O)c1	·	·	·	-11%	14%	·
COC(=O)[C@]1(C)CCC[C@@]2(C)C3CC[C@]4(OC(C)=O)C[C@@]3(CCC21)CC4=O (some centres undefined)	i	i	-2%	?	21µM*	0%
CCCn1cnnc1CNC(=O)[C@H]1O[C@@H](n2ccc(=O)[nH]c2=O)[C@H](O)[C@@H]1O	i	18µM*	-3%	-8%	-15%	1%
O=C(c1ccc([N+](=O)[O-])o1)N1CCc2ccccc21	?	?	-2%	12µM*	10µM*	?
Cc1cc([N+](=O)[O-])ccc1NC(=O)CSc1nncn1-c1cccnc1	i	?	15%	-23%	-4%	5%
CN=C(c1ccc(C)cc1)n1c(=S)nc(-c2ccc(C)cc2)n(C)c1=S	i	i	2%	18µM*	?	0%
CC(C)(C)OC(=O)N/N=C\c1ccc([N+](=O)[O-])s1	i	i	-18%	?	-1%	-20%
Cc1cccc(S(=O)(=O)N2CCCc3ccccc32)c1	i	i	2%	?	26µM*	0%
C/C(CC(=O)NC1CCCCC1)=N\NC(=O)Cc1ccc(-c2ccccc2)cc1	i	i	7%	-17%	3%	14%
Clc1ccccc1-c1nc(NCCN2CCOCC2)c2ccccc2n1	·	·	·	-20%	?	·
CCc1cccc(NC(=O)Cn2c(=O)n(CCCCCC(=O)NCc3ccc(F)cc3)c(=O)c3sccc32)c1	i	i	·	?	?	·

Source: PubChem
